Reference: the supplement of paper PMC11634586
Structures can show the parent of a compound that is named as a salt. Values without a mark were called inactive.

Tested on: NCI-H1688
Assay: inhibition of cell viability relative to untreated control (fraction); higher = stronger growth inhibition, active = 0.5 or more
Conditions: 30 µM; 24 h
Method in brief: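 NCI-H1688 small cell lung cancer cells were seeded at 3 × 10^3 cells/well in 96-well plates and treated 24 h later with a natural compound library (TargetMol) at 30 µM for 24 h, at 37°C with 5% CO2. Viability was read in triplicate with Cell Counting Kit-8 as absorbance at 450 nm. Inhibition of cell viability is expressed as a fraction, derived from viability normalised to the untreated control.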

Structure (SMILES) | inhibition of cell viability
CC[C@@]1(O)C(=O)OCc2c1cc1n(c2=O)Cc2cc3cc(O)ccc3nc2-1 [10-Hydroxycamptothecin] | 0.98 (active)
COc1ccc(/C=C\c2cc(OC)c(OC)c(OC)c2)cc1O [Combretastatin A4] | 0.823 (active)
O=c1c(-c2ccc(O)cc2)coc2c([C@@H]3O[C@H](CO)[C@@H](O)[C@H](O)[C@H]3O)c(O)ccc12 [Puerarin (Kakonein)] | 0.109
CC1CCC(C(C)C)C(O)C1 (racemic) [DL-Menthol] | 0.0236
O=C(O)[C@H](O)Cc1ccc(O)c(O)c1 [Danshensu] | 0.318
Oc1cc(O)c2c(c1)OC(c1ccc(O)c(O)c1)C(OC1(c3ccc(O)c(O)c3)Oc3cc(O)cc(O)c3C(O)C1O)C2 (stereo not drawn) [Proanthocyanidins] | -0.126
COc1ccc(-c2cc(=O)c3c(O)cc(O)cc3o2)cc1O [Diosmetin] | 0.314
O=C1c2c(O)cc(O)cc2OC(c2ccc(O)c(O)c2)C1O (stereo not drawn) [Taxifolin (Dihydroquercetin)] | 0.086
CC[C@]12CCCN3CCc4c(n(c5ccccc45)[C@@](O)(C(=O)OC)C1)[C@@H]32 [Vincamine] | 0.408
O=c1c(O)c(-c2ccccc2)oc2ccccc12 [3-Hydroxyflavone] | 0.587 (active)
OC[C@H]1O[C@H](OC[C@H]2O[C@H](OC[C@H]3O[C@H](O[C@]4(CO)O[C@H](CO)[C@@H](O)[C@@H]4O)[C@H](O)[C@@H](O)[C@@H]3O)[C@H](O)[C@@H](O)[C@H]2O)[C@H](O)[C@@H](O)[C@H]1O [D-Stachyose tetrahydrate] | -0.0317
NCCCNCCCCNCCCN [Spermine] | -0.283
NC[C@H]1O[C@H](O[C@H]2[C@H](O)[C@@H](O[C@H]3O[C@H](CO)[C@@H](O)[C@H](N)[C@H]3O)[C@H](N)C[C@@H]2N)[C@H](O)[C@@H](O)[C@@H]1O [Kanamycin sulfate] | 0.154
Cc1cc(O)cc(O)c1C(=O)O [Orsellinic acid] | -0.313
C[C@@H]1[C@H](O)[C@@H](C)/C=C/C=C/C=C/C=C/C=C/C=C/C=C/[C@H](O[C@@H]2O[C@H](C)[C@@H](O)[C@H](N)[C@@H]2O)C[C@@H]2O[C@](O)(C[C@@H](O)C[C@@H](O)[C@H](O)CC[C@@H](O)C[C@@H](O)CC(=O)O[C@H]1C)C[C@H](O)[C@H]2C(=O)O [Amphotericin B] | 0.0269
C[C@H]1O[C@H](O[C@H]2[C@H](O)[C@@H](O)[C@@H](O[C@H]3[C@H](O)[C@@H](O)C(O)O[C@@H]3CO)O[C@@H]2CO)[C@H](O)[C@@H](O)[C@@H]1N[C@H]1C=C(CO)[C@@H](O)[C@H](O)[C@H]1O (stereo partly drawn) [Acarbose] | -0.208
COc1ccc2cc1Oc1ccc(cc1)C[C@H]1c3c(cc4c(c3Oc3cc5c(cc3OC)CCN(C)[C@@H]5C2)OCO4)CCN1C [Cepharanthine] | 1.01 (active)
OC[C@H]1O[C@H](O)[C@H](O)[C@@H](O)[C@H]1O [Alpha-D-galactose] | 0.0334
CC1=CC(=O)c2ccccc2C1=O [Menadione] | 0.979 (active)
CC1C(=O)OC2C(O)C34C5CC(C(C)(C)C)C36C(OC(=O)C6O)OC4(C(=O)O5)C12O (stereo not drawn) [Ginkgolide B] | -0.0261
CC(C)=CCC/C(C)=C/CC/C(C)=C/CC/C(C)=C/CC/C(C)=C/CC/C(C)=C/CC/C(C)=C/CC/C(C)=C/CC/C(C)=C/CO [Solanesol] | 0.301
NC1C(O)O[C@H](CO)C(O[C@@H]2O[C@H](CO)C(O[C@@H]3O[C@H](CO)[C@@H](O)[C@H](O)[C@H]3N)[C@H](O)C2N)C1O (stereo partly drawn) [Chitosan] | 0.266
CO[C@H]1C[C@H](O[C@H]2[C@H](C)O[C@@H](O[C@@H]3/C(C)=C/C[C@@H]4C[C@@H](C[C@]5(C=C[C@H](C)[C@@H](C6CCCCC6)O5)O4)OC(=O)[C@@H]4C=C(C)[C@@H](O)[C@H]5OC/C(=C\C=C\[C@@H]3C)[C@]54O)C[C@@H]2OC)O[C@@H](C)[C@@H]1O [Doramectin] | 0.993 (active)
